PLC-beta3 inh = inhibitors of human phospholipase C beta3; hit rate 0.18% among 370,000; Purified PLC-beta3, fluorogenic substrate, fluorescence; inhibition, % at 12.2 µM; Q01970; in the data active = inhibition above about 11%;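 note: 0% = median of compound wells on plate and 100% = full blocker control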
ADAM17 inh = inhibitors of human ADAM17 | P78536 | inhibition, % at 6.95 µM | AID 720648 | recombinant ADAM17, EDANS/DABCYL FRET peptide cleavage | hit rate 0.83% among 370,000;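 active = inhibition above the mean of compounds lying between control limits plus 3 SD, set per campaign, cut at about 8.5% in these data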;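 note: 0% = DMSO-only wells as the low control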
HGIII-sPLA2 inh = Inhibits HGIII-sPLA2 liposome hydrolysis, primary screen. Q9NZ20. QFRET BODIPY PC-A2 liposome hydrolysis, fluorescence. inhibition, % at 12.2 µM. hit rate 0.56% among 370,000;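 active = inhibition above mean plus 3 SD of compounds lying within the high and low control bounds, cut at about 19% in these data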;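 note: 0% = median of test compound wells and 100% = no enzyme DMSO wells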
Target sequence (Q9NZ20 whole entry, looked up): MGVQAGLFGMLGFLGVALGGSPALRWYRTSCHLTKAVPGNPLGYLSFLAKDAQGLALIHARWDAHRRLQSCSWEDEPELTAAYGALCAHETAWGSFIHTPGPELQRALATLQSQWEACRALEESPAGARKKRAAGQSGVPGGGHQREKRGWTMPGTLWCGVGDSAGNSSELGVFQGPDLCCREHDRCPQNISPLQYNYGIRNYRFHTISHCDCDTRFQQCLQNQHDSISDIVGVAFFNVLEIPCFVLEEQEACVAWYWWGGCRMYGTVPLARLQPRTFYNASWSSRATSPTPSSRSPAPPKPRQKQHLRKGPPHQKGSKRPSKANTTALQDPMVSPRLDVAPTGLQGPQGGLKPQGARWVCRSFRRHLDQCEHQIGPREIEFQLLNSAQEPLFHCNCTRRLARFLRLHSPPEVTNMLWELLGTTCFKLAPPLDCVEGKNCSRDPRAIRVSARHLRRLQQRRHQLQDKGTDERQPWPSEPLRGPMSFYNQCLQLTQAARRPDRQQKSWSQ
ADAM10 inh = inhibits human ADAM10; recombinant ADAM10, EDANS/DABCYL FRET peptide cleavage, 3 h; inhibition, % at 7 µM; hit rate 0.62% among 370,000;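 active = inhibition above a per-campaign cutoff equal to the mean of compounds falling between control-based bounds plus 3 SD, cut at about 20% in these data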;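 note: 0% = DMSO wells while the 100% control is not disclosed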
PLCg1 inh = PLC-gamma1 (human) inhibition, primary screen; P19174; purified PLC-gamma1, fluorogenic substrate, fluorescence; inhibition, % at 12.2 µM; hit rate 0.84% among 370,000; in the data active = inhibition above about 9.5%
KLK7 zymogen act = proKLK7 (human) activation, primary screen | P49862 | purified proKLK7, EDANS-DABCYL substrate fluorescence; 100% is mature enzyme control, 0% vehicle | activation, % at 7 µM | hit rate 0.9% among 370,000 | AID 652039;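 active = activation above the mean of all tested compounds plus 3 SD, computed per campaign excluding outliers beyond control limits, cut at about 13% in these data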
KLK7 act conf = confirmation of human kallikrein-7 zymogen activators; shares compounds with KLK7 zymogen act; purified proKLK7, EDANS-DABCYL substrate fluorescence; scaled: vehicle 0, mature enzyme 100; activation, % at 7 µM; hit rate 68% among 3,200;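 active = activation, as change over the incubation, above the mean of all tested compounds plus 3 SD, cut at about 13% in these data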
EDANS interfere = counter-screen for kallikrein-7 activators: EDANS-DABCYL optical interference; hit rate 80% among 3,200; EDANS-DABCYL substrate fluorescence interference, no enzyme, 4 h; solvent 0%, active enzyme control 100%; shares compounds with KLK7 zymogen act; activation, % at 7 µM;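 active = activation above the all-compound mean plus 3 SD, ignoring values outside control-based bounds, cut at about 4.8% in these data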;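 note: value is the 4 h activation minus the activation read at time zero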
EDANS interf = optically interferes with EDANS-DABCYL fluorescence, kallikrein-7 activator counter-screen. shares compounds with KLK7 zymogen act. EDANS-DABCYL peptide fluorescence interference, no enzyme. EC50, µM. hit rate 20% among 250;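 active = compounds that raise the fluorescence signal in this interference counterscreen, with EC50 at or below 10 µM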;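 note: intact quenched peptide substrate alone read at 355 nm excitation and 520 nm emission; signal is fluorescence gain from T0 to T4 after four hours at room temperature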
The depositor's hits bear a star; i = inactive; · = not tested or not shown. This is a sample that favours compounds with a hit; in the whole collection about 3.4% have one here.

SMILES	PLC-beta3 inh	ADAM17 inh	HGIII-sPLA2 inh	ADAM10 inh	PLCg1 inh	KLK7 zymogen act	KLK7 act conf	EDANS interfere	others
COc1ccc(-c2cc3ccccc3c(=O)o2)cc1	i	-478.9	0.8	i	i	21.0*	-28.5	-29.5
CCn1cc(CN2CCC(n3nccc3NC(=O)c3ccc4c(c3)OCO4)CC2)c(C)n1	-5.8	-4.5	3.9	-1.7	-3.5	-0.1	·	·
CN1CCN(Cc2c(O)ccc3cc(-c4ccccn4)c(=O)oc23)CC1	i	i	3.2	i	i	67.1*	77.0*	69.0*
CC1Nc2nc(N(C)C)[nH]c(=O)c2NC1C (stereo not drawn)	-398.5	-136.1	4.0	-470.9	-350.4	19.3*	12.4	17.6*
CC(c1nc2ccccc2[nH]1)n1c(=O)c(-c2cccs2)nc2ccccc21 (stereo not drawn)	-116.7	-122.7	-0.9	-378.0	-80.0	189.9*	21.8*	-24.6	EDANS interf=7.55*
CC12C=CC(C)(C3C(=O)NC(=O)C31)C1C3C(=O)NC(=O)C3C12 (stereo not drawn)	4.9	1.1	6.2	2.1	3.3	0.4	·	·
COC(=O)c1cc2c(c3c4cc(C)ccc4n(S(=O)(=O)c4cccc(C)c4)c13)C(=O)N(C)C2	-26.2	0.7	6.2	-8.6	-17.6	0.7	·	·
CC(=O)N(C(C)=O)c1ncnc2c1c(-c1ccc(Cl)cc1)nn2C(C)(C)C	-243.3	-86.3	2.8	-247.2	-197.1	27.3*	27.5*	29.7*
O=c1c(-c2ccnn2-c2ccc(F)cc2)cnc2n1CCS2	-0.3	-2.2	2.1	-0.2	-1.0	-0.9	·	·
Cn1c(SCC(=O)NC2CCCCC2)nnc1-c1ccncc1	0.9	-2.7	2.6	0.3	-0.1	-0.2	·	·
CN1C(=O)c2cccc3c(S(=O)(=O)N(C)C)ccc1c23	i	-219.3	0.4	i	i	48.6*	65.7*	72.8*
C[C@@H]1CN([C@H](C)CO)C(=O)c2cc(Br)cnc2O[C@H]1CN(C)C(=O)c1ccc(F)cc1	1.2	1.6	0.7	5.2	-0.4	-0.8	·	·
COC(=O)C[C@@H]1CC[C@H]2[C@@H](COc3ccc(NC(=O)c4cc(C)on4)cc3C(=O)N2C)O1	1.8	1.1	-0.7	0.7	1.2	0.2	·	·
CCCCn1c(=NC(=O)c2ccco2)c(C(=O)OCC)cc2c(=O)n3ccccc3nc21	i	i	1.0	i	-464.1	50.0*	21.0*	21.4*
COc1ccc(O)c(C(=O)c2cnn(C(=O)c3cccc(N(C)C)c3)c2)c1	-42.9	-31.8	-3.1	-105.0	-34.4	50.5*	168.3*	156.8*
CC(C)(C)OC(=O)N1CCC(C(=O)Nc2cccc(C(=O)N3CCCC3)c2)CC1	2.7	2.8	3.5	6.2	4.8	0.4	·	·
Cc1cc(C)c2nc(N3C(=O)C(O)=C(C(=O)c4ccco4)C3c3cccc(O)c3)sc2c1 (stereo not drawn)	-87.9	1.4	-30.4	-0.2	-69.0	14.5*	20.1*	22.1*
CC1(C)CC(=O)C2=C(C1)N(CCN1CCOCC1)C1=C(C(=O)CC(C)(C)C1)C2c1cccc(F)c1	i	-304.1	-1.2	i	-487.3	33.9*	23.2*	20.1*
Cc1cc(=O)oc2cc3c(cc12)OCCN3	i	i	5.1	i	i	67.4*	76.3*	82.6*
N#Cc1ccc2c(c1)nc1ccccn12	-440.1	i	-1.5	i	-306.9	21.4*	27.4*	23.2*	EDANS interf=>69.6
O=c1[nH]c2ccccc2nc1-c1cccs1	i	i	-1.7	i	-431.1	31.6*	31.7*	42.5*

Bioassay records: PubChem, The Scripps Research Institute Molecular Screening Center
